# Data published in article PMC7862700, “An all-to-all approach to the identification of sequence-specific readers for epigenetic DNA modifications on cytosine”.
# Key:
# Assay in all cases: DAPPL (digital affinity profiling via proximity ligation, sequencing); 10 mM Tris-HCl pH 7.5, 50 mM NaCl, 1 mM DTT, 4% glycerol, room temperature, 30 min; GST-TFs on glutathione beads, 16-mer random dsDNA library, 0.1% formaldehyde crosslink after washing; high values mean tight binding
# [1] = molecular target: T1, FEV (Homo sapiens, UniProt Q99581 1-238); details: protein: recombinant; tags: N-terminal GST; dsDNA, one strand shown
# T1 sequence: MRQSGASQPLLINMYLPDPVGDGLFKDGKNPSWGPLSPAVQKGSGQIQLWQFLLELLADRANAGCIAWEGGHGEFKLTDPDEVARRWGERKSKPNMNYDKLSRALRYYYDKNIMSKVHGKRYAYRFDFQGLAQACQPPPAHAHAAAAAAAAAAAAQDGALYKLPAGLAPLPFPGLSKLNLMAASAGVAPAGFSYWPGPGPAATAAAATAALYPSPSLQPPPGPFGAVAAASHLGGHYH
# How it was run: (§1)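 Sequencing on an Illumina NextSeq500 followed washing, crosslinking with 0.1% formaldehyde, proximity ligation (BsaI/T4 ligase, 1 h, 37 °C) and PCR amplification of pools that had been incubated for 30 min at room temperature with 200 nmole of a random double-stranded 16-mer DNA library in Tris/NaCl/DTT/glycerol buffer. Each pool held DNA-barcoded human transcription factors, expressed in yeast as GST fusions and captured on glutathione beads, plus a tag-only sample. Binding signal is a hexamer's read frequency for a factor divided by its frequency in the tag-only sample.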
# [2] = molecular target: ETV5 (Homo sapiens, UniProt P41161 1-510); details: protein: recombinant; tags: N-terminal GST; dsDNA, one strand shown
# Sequence of ETV5 (P41161 whole entry): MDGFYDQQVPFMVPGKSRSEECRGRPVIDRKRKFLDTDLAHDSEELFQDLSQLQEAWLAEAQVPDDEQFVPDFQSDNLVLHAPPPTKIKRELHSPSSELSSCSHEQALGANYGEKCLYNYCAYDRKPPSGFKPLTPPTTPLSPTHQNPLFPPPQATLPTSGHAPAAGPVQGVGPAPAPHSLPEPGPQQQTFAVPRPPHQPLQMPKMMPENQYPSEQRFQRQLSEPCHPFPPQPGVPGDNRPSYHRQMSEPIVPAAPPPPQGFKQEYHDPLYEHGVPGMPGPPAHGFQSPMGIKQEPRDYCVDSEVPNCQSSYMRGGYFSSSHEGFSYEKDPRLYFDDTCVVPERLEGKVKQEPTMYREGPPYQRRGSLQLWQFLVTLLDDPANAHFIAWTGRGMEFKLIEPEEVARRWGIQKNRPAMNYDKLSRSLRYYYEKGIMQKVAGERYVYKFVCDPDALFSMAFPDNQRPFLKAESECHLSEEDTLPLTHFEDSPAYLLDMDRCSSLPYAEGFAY
# How it was run: as §1
# [3] = molecular target: HSF1 (Homo sapiens, UniProt Q00613 1-529); details: protein: recombinant; tags: N-terminal GST; chain copies: 3; dsDNA, one strand shown
# Sequence of HSF1 (Q00613 whole entry): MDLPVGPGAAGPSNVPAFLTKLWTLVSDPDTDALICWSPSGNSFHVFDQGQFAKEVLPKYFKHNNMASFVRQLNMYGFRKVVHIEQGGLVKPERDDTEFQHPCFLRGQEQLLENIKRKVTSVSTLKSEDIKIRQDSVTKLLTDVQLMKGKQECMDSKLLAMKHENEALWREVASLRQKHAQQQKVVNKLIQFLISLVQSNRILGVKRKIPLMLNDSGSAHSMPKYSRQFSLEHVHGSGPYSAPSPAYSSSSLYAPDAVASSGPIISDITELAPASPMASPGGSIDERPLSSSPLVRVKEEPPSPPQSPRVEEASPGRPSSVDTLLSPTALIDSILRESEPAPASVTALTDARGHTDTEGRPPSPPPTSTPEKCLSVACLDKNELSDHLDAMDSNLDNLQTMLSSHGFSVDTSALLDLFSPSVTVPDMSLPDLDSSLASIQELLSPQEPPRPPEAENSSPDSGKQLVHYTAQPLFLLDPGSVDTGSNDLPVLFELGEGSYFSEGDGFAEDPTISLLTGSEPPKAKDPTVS
# How it was run: as §1
# [4] = molecular target: T2, SPIC (Homo sapiens, UniProt Q8N5J4 1-248); details: protein: recombinant; tags: N-terminal GST; dsDNA, one strand shown
# T2 sequence: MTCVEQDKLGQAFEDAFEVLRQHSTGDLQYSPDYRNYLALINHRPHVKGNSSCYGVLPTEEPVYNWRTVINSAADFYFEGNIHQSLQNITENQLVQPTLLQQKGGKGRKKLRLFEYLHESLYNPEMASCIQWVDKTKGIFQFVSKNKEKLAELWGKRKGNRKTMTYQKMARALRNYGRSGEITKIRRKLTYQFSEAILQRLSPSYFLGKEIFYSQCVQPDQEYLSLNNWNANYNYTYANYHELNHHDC
# How it was run: as §1
# [5] = molecular target: ELF4 (Homo sapiens, UniProt Q99607 1-663); details: protein: recombinant; tags: N-terminal GST; dsDNA, one strand shown
# Sequence of ELF4 (Q99607 whole entry): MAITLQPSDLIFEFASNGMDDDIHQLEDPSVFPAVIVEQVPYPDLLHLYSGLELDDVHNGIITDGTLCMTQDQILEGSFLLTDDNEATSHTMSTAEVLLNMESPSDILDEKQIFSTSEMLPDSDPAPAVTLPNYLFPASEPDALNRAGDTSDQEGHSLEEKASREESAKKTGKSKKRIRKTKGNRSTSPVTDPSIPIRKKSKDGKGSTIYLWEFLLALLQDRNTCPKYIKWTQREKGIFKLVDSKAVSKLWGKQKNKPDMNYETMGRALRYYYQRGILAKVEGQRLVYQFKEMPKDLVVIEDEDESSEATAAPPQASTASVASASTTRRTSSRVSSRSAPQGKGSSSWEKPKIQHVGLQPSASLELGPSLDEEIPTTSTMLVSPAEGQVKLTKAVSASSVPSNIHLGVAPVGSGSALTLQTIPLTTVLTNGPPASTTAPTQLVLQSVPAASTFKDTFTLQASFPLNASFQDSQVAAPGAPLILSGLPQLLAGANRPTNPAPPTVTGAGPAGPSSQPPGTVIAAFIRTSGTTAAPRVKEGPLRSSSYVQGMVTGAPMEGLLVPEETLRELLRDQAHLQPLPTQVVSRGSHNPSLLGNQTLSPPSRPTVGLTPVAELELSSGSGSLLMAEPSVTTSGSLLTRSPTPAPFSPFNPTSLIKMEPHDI
# How it was run: as §1
# [6] = molecular target: T3, ELK4 (Homo sapiens, UniProt P28324-2 1-405); details: protein: recombinant; tags: N-terminal GST; dsDNA, one strand shown
# T3 sequence: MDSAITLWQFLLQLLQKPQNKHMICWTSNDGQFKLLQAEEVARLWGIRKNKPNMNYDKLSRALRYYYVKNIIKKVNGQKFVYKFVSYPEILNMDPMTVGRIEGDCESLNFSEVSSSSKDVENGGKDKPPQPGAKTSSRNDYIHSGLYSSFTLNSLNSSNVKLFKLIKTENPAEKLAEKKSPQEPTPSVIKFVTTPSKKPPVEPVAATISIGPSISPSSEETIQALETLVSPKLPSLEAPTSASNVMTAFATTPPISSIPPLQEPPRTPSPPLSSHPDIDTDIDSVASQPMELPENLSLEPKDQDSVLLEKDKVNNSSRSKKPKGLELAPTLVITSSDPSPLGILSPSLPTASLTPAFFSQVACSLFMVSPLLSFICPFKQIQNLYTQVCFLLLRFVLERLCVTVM
# How it was run: as §1
# [7] = molecular target: T4, ETV2 (Homo sapiens, UniProt O00321 1-342); details: protein: recombinant; tags: N-terminal GST; dsDNA, one strand shown
# T4 sequence: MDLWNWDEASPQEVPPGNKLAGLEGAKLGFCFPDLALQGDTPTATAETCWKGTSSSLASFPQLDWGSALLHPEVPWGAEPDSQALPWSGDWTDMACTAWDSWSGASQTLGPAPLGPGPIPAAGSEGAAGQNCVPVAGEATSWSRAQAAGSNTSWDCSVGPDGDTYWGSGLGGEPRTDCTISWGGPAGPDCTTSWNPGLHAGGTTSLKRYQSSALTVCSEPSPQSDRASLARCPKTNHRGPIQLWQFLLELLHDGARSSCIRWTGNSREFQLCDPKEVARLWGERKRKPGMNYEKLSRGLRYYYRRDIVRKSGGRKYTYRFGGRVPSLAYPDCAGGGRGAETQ
# How it was run: as §1
# [8] = molecular target: T5, ELF3 (Homo sapiens, UniProt P78545 1-371); details: protein: recombinant; tags: N-terminal GST; dsDNA, one strand shown
# T5 sequence: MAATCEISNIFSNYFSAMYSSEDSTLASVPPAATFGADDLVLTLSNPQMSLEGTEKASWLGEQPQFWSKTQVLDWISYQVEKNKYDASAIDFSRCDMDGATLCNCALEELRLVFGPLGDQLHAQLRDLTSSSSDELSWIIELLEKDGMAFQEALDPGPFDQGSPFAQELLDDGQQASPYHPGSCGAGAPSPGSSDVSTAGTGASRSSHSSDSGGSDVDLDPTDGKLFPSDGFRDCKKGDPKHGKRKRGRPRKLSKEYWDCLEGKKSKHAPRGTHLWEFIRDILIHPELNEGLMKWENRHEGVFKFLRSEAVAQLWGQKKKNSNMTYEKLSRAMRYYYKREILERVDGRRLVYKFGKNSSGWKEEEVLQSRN
# How it was run: as §1
# [9] = molecular target: CRX (Homo sapiens, UniProt O43186 1-299); details: protein: recombinant; tags: N-terminal GST; dsDNA, one strand shown
# Sequence of CRX (O43186 whole entry): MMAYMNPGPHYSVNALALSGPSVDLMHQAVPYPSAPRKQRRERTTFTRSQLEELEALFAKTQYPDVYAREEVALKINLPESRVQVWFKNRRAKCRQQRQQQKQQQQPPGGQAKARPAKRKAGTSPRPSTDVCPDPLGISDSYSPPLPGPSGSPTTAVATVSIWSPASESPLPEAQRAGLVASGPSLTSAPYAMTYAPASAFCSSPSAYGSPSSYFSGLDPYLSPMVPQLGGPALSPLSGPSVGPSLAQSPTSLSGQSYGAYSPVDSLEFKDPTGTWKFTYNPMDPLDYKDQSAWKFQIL
# How it was run: as §1
# [10] = molecular target: ETV1 (Homo sapiens, UniProt P50549 1-477); details: protein: recombinant; tags: N-terminal GST; dsDNA, one strand shown
# Sequence of ETV1 (P50549 whole entry): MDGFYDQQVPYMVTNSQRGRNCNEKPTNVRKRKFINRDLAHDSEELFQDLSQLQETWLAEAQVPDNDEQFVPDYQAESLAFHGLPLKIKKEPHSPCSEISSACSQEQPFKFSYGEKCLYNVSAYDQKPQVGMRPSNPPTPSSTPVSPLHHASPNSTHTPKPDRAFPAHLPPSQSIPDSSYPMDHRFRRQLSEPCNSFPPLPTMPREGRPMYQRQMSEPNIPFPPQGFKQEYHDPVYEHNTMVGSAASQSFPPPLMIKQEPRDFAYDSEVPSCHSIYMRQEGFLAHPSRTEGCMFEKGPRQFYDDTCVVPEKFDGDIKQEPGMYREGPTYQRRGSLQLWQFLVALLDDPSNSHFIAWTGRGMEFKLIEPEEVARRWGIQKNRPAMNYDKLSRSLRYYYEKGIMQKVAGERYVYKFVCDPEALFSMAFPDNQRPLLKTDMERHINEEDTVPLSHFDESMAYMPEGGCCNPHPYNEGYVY
# How it was run: as §1
# [11] = molecular target: T6, ERF (Homo sapiens, UniProt P50548 1-548); details: protein: recombinant; tags: N-terminal GST; dsDNA, one strand shown
# T6 sequence: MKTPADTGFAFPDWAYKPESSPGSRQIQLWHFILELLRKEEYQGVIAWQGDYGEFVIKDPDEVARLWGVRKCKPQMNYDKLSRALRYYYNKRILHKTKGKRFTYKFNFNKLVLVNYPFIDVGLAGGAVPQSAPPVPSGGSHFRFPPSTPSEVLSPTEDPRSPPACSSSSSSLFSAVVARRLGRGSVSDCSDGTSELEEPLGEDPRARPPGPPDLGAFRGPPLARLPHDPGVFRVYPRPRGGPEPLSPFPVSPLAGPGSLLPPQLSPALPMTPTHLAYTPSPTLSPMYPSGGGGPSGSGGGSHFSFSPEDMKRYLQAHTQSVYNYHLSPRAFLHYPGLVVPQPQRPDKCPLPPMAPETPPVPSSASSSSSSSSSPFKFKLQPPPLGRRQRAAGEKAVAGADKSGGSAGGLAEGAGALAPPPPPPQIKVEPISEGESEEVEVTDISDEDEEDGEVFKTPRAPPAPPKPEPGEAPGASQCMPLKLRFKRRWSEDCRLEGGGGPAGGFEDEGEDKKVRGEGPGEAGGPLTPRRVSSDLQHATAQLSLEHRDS
# How it was run: as §1
# [12] = molecular target: T7, ETV3L (Homo sapiens, UniProt Q6ZN32 1-361); details: protein: recombinant; tags: N-terminal GST; dsDNA, one strand shown
# T7 sequence: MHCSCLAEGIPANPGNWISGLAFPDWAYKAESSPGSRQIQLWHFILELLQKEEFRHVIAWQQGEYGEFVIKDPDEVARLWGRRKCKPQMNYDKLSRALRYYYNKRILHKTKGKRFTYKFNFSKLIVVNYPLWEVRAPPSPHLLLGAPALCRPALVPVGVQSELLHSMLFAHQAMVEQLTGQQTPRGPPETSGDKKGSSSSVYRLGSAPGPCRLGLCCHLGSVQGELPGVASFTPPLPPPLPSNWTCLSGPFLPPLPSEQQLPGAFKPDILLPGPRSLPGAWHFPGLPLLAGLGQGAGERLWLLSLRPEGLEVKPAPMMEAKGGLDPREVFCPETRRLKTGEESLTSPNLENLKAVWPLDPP
# How it was run: as §1
# [13] = molecular target: T8, ETS2 (Homo sapiens, UniProt P15036 1-469); details: protein: recombinant; tags: N-terminal GST; dsDNA, one strand shown
# T8 sequence: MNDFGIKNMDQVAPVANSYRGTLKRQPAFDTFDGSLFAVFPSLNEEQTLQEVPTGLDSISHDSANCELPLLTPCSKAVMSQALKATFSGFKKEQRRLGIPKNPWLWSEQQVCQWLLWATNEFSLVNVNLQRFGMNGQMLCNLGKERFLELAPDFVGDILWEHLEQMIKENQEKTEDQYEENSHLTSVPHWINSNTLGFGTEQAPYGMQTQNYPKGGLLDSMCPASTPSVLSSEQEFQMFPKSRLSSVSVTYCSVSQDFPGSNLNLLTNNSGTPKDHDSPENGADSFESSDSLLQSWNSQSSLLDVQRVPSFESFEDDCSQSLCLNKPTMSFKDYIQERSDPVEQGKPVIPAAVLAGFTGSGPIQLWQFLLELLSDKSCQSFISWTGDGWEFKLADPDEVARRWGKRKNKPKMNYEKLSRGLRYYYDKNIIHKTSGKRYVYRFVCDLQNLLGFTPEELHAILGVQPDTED
# How it was run: as §1
# [14] = molecular target: T9, SPDEF (Homo sapiens, UniProt O95238 1-335); details: protein: recombinant; tags: N-terminal GST; dsDNA, one strand shown
# T9 sequence: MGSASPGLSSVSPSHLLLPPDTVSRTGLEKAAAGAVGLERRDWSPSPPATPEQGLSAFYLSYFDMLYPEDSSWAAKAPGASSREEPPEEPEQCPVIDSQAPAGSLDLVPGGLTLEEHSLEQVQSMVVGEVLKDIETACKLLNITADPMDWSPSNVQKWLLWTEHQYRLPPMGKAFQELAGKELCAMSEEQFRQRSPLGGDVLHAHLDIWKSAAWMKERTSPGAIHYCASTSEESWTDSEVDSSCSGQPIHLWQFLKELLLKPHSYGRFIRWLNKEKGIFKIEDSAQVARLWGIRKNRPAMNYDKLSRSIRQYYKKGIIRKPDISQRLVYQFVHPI
# How it was run: as §1
# [15] = molecular target: T10, ETV7 (Homo sapiens, UniProt Q9Y603 1-341); details: protein: recombinant; tags: N-terminal GST; dsDNA, one strand shown
# T10 sequence: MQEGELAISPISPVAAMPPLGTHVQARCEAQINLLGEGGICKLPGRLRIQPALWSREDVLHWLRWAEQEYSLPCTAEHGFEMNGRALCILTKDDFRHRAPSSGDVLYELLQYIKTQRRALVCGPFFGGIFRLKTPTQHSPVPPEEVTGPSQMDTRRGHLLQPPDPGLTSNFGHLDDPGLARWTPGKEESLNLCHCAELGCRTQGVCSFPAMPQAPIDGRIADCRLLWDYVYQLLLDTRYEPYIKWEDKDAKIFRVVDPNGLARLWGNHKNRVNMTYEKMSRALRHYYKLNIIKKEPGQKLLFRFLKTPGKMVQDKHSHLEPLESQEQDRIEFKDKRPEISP
# How it was run: as §1
# [16] = molecular target: T11, ELF5 (Homo sapiens, UniProt Q9UKW6-2 1-255); details: protein: recombinant; tags: N-terminal GST; dsDNA, one strand shown
# T11 sequence: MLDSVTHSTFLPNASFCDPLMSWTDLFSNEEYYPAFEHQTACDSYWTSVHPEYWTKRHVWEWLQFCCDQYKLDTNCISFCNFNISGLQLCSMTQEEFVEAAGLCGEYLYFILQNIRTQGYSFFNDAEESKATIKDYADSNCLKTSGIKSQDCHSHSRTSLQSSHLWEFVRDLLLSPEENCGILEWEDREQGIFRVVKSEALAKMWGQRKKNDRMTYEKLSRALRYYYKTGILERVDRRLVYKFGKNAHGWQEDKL
# How it was run: as §1
# [17] = molecular target: T12, ETV3 (Homo sapiens, UniProt P41162-2 1-143); details: protein: recombinant; tags: N-terminal GST; dsDNA, one strand shown
# T12 sequence: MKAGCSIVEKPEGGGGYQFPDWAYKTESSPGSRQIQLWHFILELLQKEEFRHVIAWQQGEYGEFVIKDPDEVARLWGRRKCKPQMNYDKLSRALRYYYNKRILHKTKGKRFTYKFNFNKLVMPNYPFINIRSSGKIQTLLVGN
# How it was run: as §1
# [18] = molecular target: ETV6 (Homo sapiens, UniProt P41212 1-452); details: protein: recombinant; tags: N-terminal GST; dsDNA, one strand shown
# Sequence of ETV6 (P41212 whole entry): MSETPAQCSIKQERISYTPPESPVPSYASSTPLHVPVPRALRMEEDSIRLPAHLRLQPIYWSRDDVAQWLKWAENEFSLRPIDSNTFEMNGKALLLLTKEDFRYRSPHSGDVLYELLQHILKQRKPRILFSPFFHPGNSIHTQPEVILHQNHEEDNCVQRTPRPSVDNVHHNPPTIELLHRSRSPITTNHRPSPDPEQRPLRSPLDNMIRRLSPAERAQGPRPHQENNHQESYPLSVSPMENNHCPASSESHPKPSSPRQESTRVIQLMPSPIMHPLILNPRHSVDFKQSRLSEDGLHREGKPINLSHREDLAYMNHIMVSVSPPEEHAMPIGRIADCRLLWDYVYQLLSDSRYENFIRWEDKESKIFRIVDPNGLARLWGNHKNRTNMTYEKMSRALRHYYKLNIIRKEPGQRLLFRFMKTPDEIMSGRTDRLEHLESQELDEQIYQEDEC
# How it was run: as §1
sequence,measurement,setting,value
TTTCAA,binding signal,[1],"1.34 fold enrichment (6-mer frequency, TF over GST control)"
same,binding signal,[2],"1.29 fold enrichment (6-mer frequency, TF over GST control)"
same,binding signal,[3],"1.23 fold enrichment (6-mer frequency, TF over GST control)"
same,binding signal,[4],"1.33 fold enrichment (6-mer frequency, TF over GST control)"
same,binding signal,[5],"1.34 fold enrichment (6-mer frequency, TF over GST control)"
same,binding signal,[6],"1.29 fold enrichment (6-mer frequency, TF over GST control)"
same,binding signal,[7],"1.32 fold enrichment (6-mer frequency, TF over GST control)"
same,binding signal,[8],"1.33 fold enrichment (6-mer frequency, TF over GST control)"
same,binding signal,[9],"1.34 fold enrichment (6-mer frequency, TF over GST control)"
same,binding signal,[10],"1.33 fold enrichment (6-mer frequency, TF over GST control)"
same,binding signal,[11],"1.22 fold enrichment (6-mer frequency, TF over GST control)"
same,binding signal,[12],"1.28 fold enrichment (6-mer frequency, TF over GST control)"
same,binding signal,[13],"1.24 fold enrichment (6-mer frequency, TF over GST control)"
same,binding signal,[14],"1.16 fold enrichment (6-mer frequency, TF over GST control)"
same,binding signal,[15],"1.3 fold enrichment (6-mer frequency, TF over GST control)"
same,binding signal,[16],"1.26 fold enrichment (6-mer frequency, TF over GST control)"
same,binding signal,[17],"1.31 fold enrichment (6-mer frequency, TF over GST control)"
same,binding signal,[18],"1.21 fold enrichment (6-mer frequency, TF over GST control)"
